Laboratory results published in PubChem BioAssay (NCATS).
Results filed as inconclusive are left out. Activity calls are given as the source filed them. Calls follow the shape of the dose curve; as a rule, active = well fitted curve in the direction sought with a large enough effect; inconclusive = small, poorly fitted or top-dose-only effect, or another doubt; inactive = no such curve, though single readings can be large; an effect the other way counts as inactive or inconclusive.

How the values were obtained:
[1] = qHTS of pediatric cancer cell lines to identify multiple opportunities for drug repurposing: Primary screen for LAN-5 cells (AID 1347100)
In short: (§1)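 Cells (500-1,000/well) rested 5 h, then received compounds for 48 h; metabolically active cells were measured by CellTiter-Glo luminescence. Final concentrations spanned up to 46 µM (MIPE, 11-point) or 0.59 nM-46 µM (NPC, 8-point) in primary screens, 11-point in follow-ups.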

[2] = qHTS of pediatric cancer cell lines to identify multiple opportunities for drug repurposing: Primary screen for BT-12 cells (AID 1347101); also: nearly all actives have a fitted effect of over 25% in size
In short: as §1

[3] = qHTS of pediatric cancer cell lines to identify multiple opportunities for drug repurposing: Primary screen for RD cells (AID 1347104); also: nearly all actives have a fitted effect of over 55% in size
In short: (§2)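 Viability was measured as metabolically active cells after 48 hours of treatment, read by CellTiter-Glo luminescence. Compounds were tested at multiple final concentrations, giving concentration-response curves.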

[4] = qHTS of pediatric cancer cell lines to identify multiple opportunities for drug repurposing: Primary screen for MG 63 (6-TG R) cells (AID 1347105); also: nearly all actives have a fitted effect of over 50% in size
In short: as §2

[5] = qHTS of pediatric cancer cell lines to identify multiple opportunities for drug repurposing: Primary screen for control Hh wild type fibroblast cells (AID 1347106); also: nearly all actives have a fitted effect of over 55% in size
In short: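 Cells (500-1,000/well) in growth media were settled 5 h at 37 degrees C, then given compounds for 48 h. Viability was read as CellTiter-Glo luminescence. Primary runs used MIPE at 11 points (0.78 nM-46 µM) and NPC at 8 points (0.59 nM-46 µM); follow-ups used 11 points.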

[6] = qHTS of pediatric cancer cell lines to identify multiple opportunities for drug repurposing: Primary screen for Rh30 cells (AID 1347107); also: nearly all actives have a fitted effect of over 75% in size
In short: as §1

[7] = qHTS of pediatric cancer cell lines to identify multiple opportunities for drug repurposing: Primary screen for Rh41 cells (AID 1347108); also: nearly all actives have a fitted effect of over 70% in size
In short: as §2

[8] = qHTS of pediatric cancer cell lines to identify multiple opportunities for drug repurposing: Primary screen for Rh18 cells (AID 1347102); also: nearly all actives have a fitted effect of over 65% in size
In short: as §1

[9] = qHTS of pediatric cancer cell lines to identify multiple opportunities for drug repurposing: Primary screen for OHS-50 cells (AID 1347103); also: nearly all actives have a fitted effect of over 40% in size
In short: as §1

Measured: Potency
Potency is read from the fitted curve at half-maximal effect.

O=C(Oc1ccc([N+](=O)[O-])cc1)N1CCC(C(O)(c2ccc3c(c2)OCO3)c2ccc3c(c2)OCO3)CC1
inactive: [1] | [2] | [3] | [4] | [5] | [6] | [7]

CS(=O)(=O)c1ccc(C(=O)C2C(=O)CCCC2=O)c([N+](=O)[O-])c1
inactive: [1] | [2] | [8] | [9] | [4] | [5] | [6]

CN[C@@H](C)[C@H](O)c1ccccc1
inactive: [2] | [8] | [9] | [3] | [4] | [5] | [6] | [7]

Nc1ccc([N+](=O)[O-])cc1
inactive: [1] | [2] | [4] | [5] | [6] | [7]

C=C1C[C@H]2[C@H]3CCC(=O)[C@@]3(C)CC[C@@H]2[C@@]2(C)C=CC(=O)C=C12
inactive: [1] | [3] | [4] | [5] | [6]

CCCCCCCCCCCCCCCC[N+](C)(C)C
active: [2] 7.77 µM | [8] 5.31 µM | [9] 3.89 µM | [3] 13.3 µM | [4] 21.1 µM

S=C(SSC(=S)N1CCCCC1)N1CCCCC1
active: [1] 0.168 µM | [2] 0.0389 µM | [8] 0.0299 µM | [3] 0.0299 µM | [5] 1.06 µM
inactive: [6]

O=C(N[C@@H](COc1ccc2[nH]c(=O)[nH]c2c1)c1ccccc1)c1cccn(Cc2ccc(F)c(F)c2)c1=O
inactive: [1] | [5] | [6]
active: [9] 30.6 µM

O=C(O)CNC(=O)c1c(O)c2ccccc2n(Cc2ccccc2)c1=O
inactive: [1] | [8] | [3] | [4] | [5] | [6] | [7]

Cc1[nH]nc2ccc(-c3cncc(OC[C@@H](N)Cc4c[nH]c5ccccc45)c3)cc12
active: [1] 0.166 µM | [2] 1.53 µM | [9] 1.53 µM | [3] 1.48 µM | [4] 2.35 µM | [6] 14.8 µM | [7] 2.64 µM

Clc1ccccc1C(c1ccccc1)(c1ccccc1)n1cccn1
inactive: [1] | [2] | [8] | [3] | [4] | [5] | [6] | [7]

CC(=Cc1csc(C)n1)[C@@H]1C[C@H]2O[C@]2(C)CCC[C@H](C)[C@@H](O)[C@@H](C)C(=O)C(C)(C)[C@@H](O)CC(=O)O1
active: [1] 0.001 µM | [9] 0.001 µM
inactive: [2] | [8] | [5] | [6]

Nc1ccc(N=Nc2ccccc2)cc1
active: [1] 38.6 µM
inactive: [5] | [7]

O=C(Oc1ccc([N+](=O)[O-])cc1)N1CCN(Cc2cccc(Oc3ccccc3)c2)CC1
active: [3] 18.7 µM | [4] 14.8 µM | [5] 3.32 µM
inactive: [1] | [8] | [9] | [6] | [7]

Cc1c(N)nc([C@H](CC(N)=O)NC[C@@H](N)C(N)=O)nc1C(=O)N[C@H](C(=O)N[C@@H](C)[C@H](O)[C@@H](C)C(=O)N[C@@H](C(=O)NCCc1nc(-c2nc(C(=O)NCCC[S+](C)C)cs2)cs1)[C@@H](C)O)C(O[C@H]1O[C@H](CO)[C@H](O)[C@@H](O)[C@@H]1O[C@H]1O[C@H](CO)[C@@H](O)[C@H](OC(N)=O)[C@H]1O)c1cnc[nH]1 (stereo partly specified)
inactive: [6] | [7]
active: [1] 0.526 µM | [9] 1.72 µM | [4] 0.59 µM

O=S(=O)(CC1CS1)c1ccc(Oc2ccccc2)cc1 (stereo unspecified)
active: [1] 23.5 µM | [9] 30.6 µM | [7] 18.7 µM
inactive: [5]

O=S(=O)(c1ccc(Cl)cc1)c1ccc(Cl)cc1
inactive: [1] | [8] | [3] | [4] | [5] | [6] | [7]

COC[C@H]1OC(=O)c2coc3c2[C@@]1(C)C1=C(C3=O)[C@@H]2CC[C@H](O)[C@@]2(C)C[C@@H]1OC(C)=O
active: [1] 2.64 µM | [8] 4.69 µM | [9] 0.306 µM | [3] 14.8 µM | [4] 1.87 µM | [7] 11.8 µM
inactive: [5]

CC1=NN=C(c2ccc(N)cc2)c2cc3c(cc2C1)OCO3
inactive: [1] | [2] | [9] | [3] | [4] | [5] | [6] | [7]

COc1cc2cc(c1Cl)N(C)C(=O)C[C@H](OC(=O)C(C)C)[C@]1(C)O[C@H]1[C@H](C)[C@@H]1C[C@@](O)(NC(=O)O1)[C@H](OC)C=CC=C(C)C2
active: [1] 0.001 µM | [2] 0.0485 µM | [9] 0.001 µM
inactive: [8] | [4] | [5] | [6] | [7]

C[C@@]12OC(=O)[C@]1([C@@H](O)[C@@H]1C=CCCC1)NC(=O)[C@H]2CCCl
active: [2] 0.137 µM | [9] 0.0685 µM | [3] 0.0526 µM | [4] 0.0296 µM | [5] 0.0935 µM | [6] 5.9 µM | [7] 0.059 µM

Nc1ccc(Cl)cc1
inactive: [2] | [9] | [3] | [4] | [5] | [6] | [7]

CCNC(=O)CC1N=C(c2ccc(Cl)cc2)c2cc(OC)ccc2-n2c(C)nnc21 (stereo unspecified)
inactive: [5]
active: [9] 21.7 µM | [3] 5.9 µM

CC(C)Oc1cccc(NC(=O)c2ccccc2C(F)(F)F)c1
active: [9] 25.2 µM
inactive: [3] | [4] | [5] | [6] | [7]

C=C[C@@H]1CN2CCC1C[C@H]2[C@H](O)c1ccnc2ccccc12 (stereo partly specified)
active: [8] 23.5 µM | [3] 37.2 µM
inactive: [4] | [5]

CC(C)(C)c1cc(C=C(C#N)C#N)cc(Br)c1O
inactive: [5] | [6] | [7]
active: [9] 30.6 µM

CN(C)NC(=O)CCC(=O)O
inactive: [2] | [8] | [3] | [4] | [6]

Oc1ccc2c3c1O[C@H]1c4[nH]c5c(c4C[C@@]4(O)[C@@H](C2)N(CC2CC2)CC[C@]314)C[C@@]1(O)[C@H]2Cc3ccc(O)c4c3[C@@]1(CCN2CC1CC1)[C@H]5O4
inactive: [2] | [8] | [9] | [3] | [4] | [5] | [6] | [7]

CC(=Cc1csc(C)n1)[C@@H]1C[C@H]2O[C@@H]2CCC[C@H](C)[C@@H](O)[C@@H](C)C(=O)C(C)(C)[C@@H](O)CC(=O)O1
inactive: [8] | [5] | [6]
active: [9] 0.001 µM

COc1ccc(CC2NCCc3cc(OC)c(OC)cc32)cc1OC (stereo unspecified)
inactive: [2] | [8] | [3] | [4] | [5] | [6] | [7]

O=S(=O)(O)C(F)(F)C(F)(F)C(F)(F)C(F)(F)C(F)(F)C(F)(F)C(F)(F)C(F)(F)F
inactive: [2] | [8] | [9] | [3] | [4] | [5] | [6] | [7]

c1ccc2c(CN3CCNCC3)cccc2c1
inactive: [2] | [3] | [4] | [5] | [6] | [7]

ClC1=C(Cl)[C@]2(Cl)[C@@H]3[C@@H]4C[C@@H]([C@H]5O[C@@H]45)[C@@H]3[C@@]1(Cl)C2(Cl)Cl
inactive: [5] | [6]
active: [9] 28.2 µM

CO/C=C(/C(=O)OC)c1ccccc1Oc1cc(Oc2ccccc2C#N)ncn1
active: [2] 8.93 µM | [9] 14.2 µM
inactive: [5]

C1=C2CCCN[C@H]2[C@@H]2C[C@H]1[C@@H]1CCCCN1C2
inactive: [2] | [8] | [9] | [3] | [4] | [5] | [6] | [7]

C=CCC1=C(C)C(OC(=O)C2C(C=C(C)C)C2(C)C)CC1=O (stereo unspecified)
active: [9] 28.2 µM
inactive: [8] | [4] | [5]

COc1ccc(C(=O)c2c(C)n(CCN3CCOCC3)c3cc(I)ccc23)cc1
active: [9] 19.3 µM | [3] 18.7 µM | [7] 18.7 µM
inactive: [5] | [6]

CCOC(=O)c1cncn1[C@H](C)c1ccccc1
inactive: [2] | [9] | [3] | [4] | [5] | [7]

CN1CCN(c2ccc([N+](=O)[O-])c3no[n+]([O-])c23)CC1
inactive: [5] | [6]
active: [9] 34.3 µM

CC1(C)CC/C(=C/c2ccc(Cl)cc2)C1(O)Cn1cncn1 (stereo unspecified)
inactive: [2] | [8] | [3] | [5] | [6] | [7]

O=C1C=CC[C@@H]2[C@H]3CCCN4CCC[C@@H](CN12)[C@@H]34
inactive: [5]

C[C@]12CCC(=O)C(O)=C1CC[C@@H]1[C@H]3CCC(=O)[C@@]3(C)CC[C@@H]12
inactive: [2] | [8] | [3] | [4] | [5] | [6]

CC(=O)OCC1=C(C(=O)O)N2C(=O)[C@@H](N)[C@@H]2SC1
active: [2] 1.37 µM | [9] 1.37 µM
inactive: [4] | [5] | [6] | [7]

CC(=O)Nc1ccc(OC[C@](C)(O)C(=O)Nc2ccc([N+](=O)[O-])c(C(F)(F)F)c2)cc1
inactive: [2] | [8] | [9] | [3] | [4] | [5] | [6] | [7]

C=CC(=O)NCNC(=O)C=C
inactive: [2] | [9] | [3] | [4] | [5] | [6] | [7]

C[C@]12CC[C@@H]3[C@@H](CCC4=CC(=O)CC[C@@H]43)[C@@H]1CC[C@@H]2OC(=O)CCc1ccccc1
inactive: [2] | [9] | [3] | [4] | [5] | [6] | [7]

COc1nn(CSP(=S)(OC)OC)c(=O)s1
inactive: [5]

C[C@]12CC[C@H](O)CC1=CC[C@H]1[C@H]3CCC(=O)[C@@]3(C)CC[C@@H]12
inactive: [2] | [3] | [5]

O=C(Nc1ccncc1)C(=O)c1cn(Cc2ccc(Cl)cc2)c2ccccc12
inactive: [8] | [5] | [6]
active: [2] 0.137 µM | [9] 0.0863 µM | [3] 0.0469 µM | [7] 0.0743 µM

Cc1ccccc1-n1c(Cn2ncc3c(N)ncnc32)nc2cccc(C)c2c1=O
inactive: [5]
active: [2] 0.0122 µM | [9] 0.0069 µM | [7] 0.935 µM

COC(=O)c1cncn1C(C)c1ccccc1 (stereo unspecified)
inactive: [2] | [8] | [9] | [3] | [4] | [5] | [6] | [7]

O=[N+]([O-])c1c2ccccc2cc2ccccc12
inactive: [2] | [8] | [4] | [5] | [6]

CC=C(C)C(=O)N[C@@H](c1ccccc1)[C@@H](O)C(=O)O[C@H]1C[C@@]2(O)[C@@H](OC(=O)c3ccccc3)[C@@H]3[C@]4(OC(C)=O)CO[C@@H]4C[C@H](O)[C@@]3(C)C(=O)[C@H](OC(C)=O)C(=C1C)C2(C)C
active: [9] 0.001 µM
inactive: [8] | [5] | [6]

COc1ccc2c(c1)CN(C)CC2c1ccc(Cl)c(Cl)c1 (stereo unspecified)
inactive: [4] | [5] | [6] | [7]
active: [9] 21.7 µM

CCN(CC)C(=O)c1ccc(C2=CC3(CCNCC3)Oc3cccc(O)c32)cc1
inactive: [2] | [8] | [4] | [5] | [6] | [7]
